Values joined by “and” are separate entries in the source; they are usually repeats but may differ in a detail not shown here. Identical values can stand only once. The panel holds about 79,000 compounds, 15% with a hit somewhere; the sample as a whole holds those more often. Active and inactive are the calls of the source. Cut-off read from the data, not from the text of the source: active = growth inhibition above about 70%; inactive = the rest.

This is an account of results in PubChem BioAssay (NCI).

A short description of one experiment: NCI Yeast Anticancer Drug Screen. Data for the mec2-1 strain (AID 157). To be noted: S. cerevisiae mec2-1 strain, stronger effect = higher value; at 50.0 µM unless noted. Summed up:
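Growth inhibition is read against vehicle-treated controls after compound exposure of the mec2-1 yeast strain, which is defective in DNA damage repair or cell cycle control.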
With `Clc1ccc(N=Nc2nc3ccccc3nc2N=Nc2ccc(Cl)cc2Cl)c(Cl)c1`, the growth inhibition was -4.6% (inactive).
The same measure, in the same setting: next, `CC(=O)c1c(Cl)nnc(-c2ccccc2)c1-c1ccccc1`: 0.05% (inactive); `C/C=C/C#C/C=C1/C=CC(=O)O1`: -1.35% (inactive).
Consider `O=C1c2ccccc2C(=O)c2c3c(cc(NCCNCCO)c21)N(CCO)CCN3`, for which the growth inhibition was 18.4% (inactive).
Regarding `Nc1c(F)cc(I)cc1F`, the growth inhibition is 2.15% (inactive).
Consider `Cc1cccc(NC(=O)Nc2ccccc2F)n1`, for which the growth inhibition was 5.65% (inactive).
In the case of `O=C(CC(=O)C(F)(F)F)c1ccccc1.O=C(CC(=O)C(F)(F)F)c1ccccc1.[Mn]`, the growth inhibition was -0.35% (inactive).
The same measure, in the same setting: as for `CN(C)C(CCC(=O)NC(C)(C)C)CC(=O)NC(C)(C)C` (stereo not given), the figure is 5% (inactive); as for `CCCC1([N+]2(C)CCCC2)CS(=O)C1CC` (stereo not given), 8.45% (inactive).
As for `c1ccc2nc3c(cc2c1)NCC3`, the growth inhibition was 5.15% (inactive).
The same measure, in the same setting: next, `CCCCOC(=O)c1cccc(C)c1`: 4.4% (inactive).
On the same count and under the same terms, as for `COc1cc(/C=C/C(=O)c2c(=O)o[nH][n+]2-c2ccccc2)ccc1[O-]`, the figure is -7.1% (inactive); as for `O=Nc1c(O)c2ccccc2[nH]c1=O`, 33.6% (inactive).
Same read-out and setting: as for `O=C(O)CCCl`, the figure is 7.65% (inactive) and -16.2% (inactive); as for `C=CCNC(=S)NNc1nc(C)cc(=O)[nH]1`, -27.9% (inactive); as for `O=S1(=O)OCCOS(=O)(=O)C1Cc1nc2ccccc2[nH]1`, 15.8% (inactive).

A further experiment in a line: NCI Yeast Anticancer Drug Screen. Data for the sgs1 mgt1 strain (AID 161).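 Note: 0% = growth of cultures given vehicle only.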 To be noted: S. cerevisiae sgs1 mgt1 strain, stronger effect = higher value; at 50.0 µM unless noted. Summed up: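 Percent growth inhibition was derived by comparing compound-exposed mutant yeast with vehicle-exposed cultures. The strain carries alterations in DNA damage repair.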
With `CCOC(=O)/C=C/CCC(C)(C)COC(C)=O`, the growth inhibition was -36.9% (inactive).
Same read-out and setting: next, `C=C(C)C(=O)O[C@H]1[C@H]2[C@H](OC(=O)[C@H]2C)[C@H](O)[C@@H](C)[C@@H]2C=CC(=O)[C@]21C`: 69.8% (inactive).
For `O=c1oc(-c2ccc([N+](=O)[O-])cc2)nc2cc(Cl)ccc12`, the growth inhibition is 44.7% (inactive).
Still for that read-out and setting: next, `O=C(/C=C/c1ccc(O)c(O)c1)OC1CC(O)(C(=O)O)CC(O)C1O` (stereo not given) (tested in a mixture with another compound): -9.35% (inactive); `Cc1ccc(C2OC3=C(Nc4ccc([N+](=O)[O-])cc4N3)C2=O)cc1` (stereo not given): 8.65% (inactive).
On the same count and under the same terms, as for `CC(=O)CC(=O)NCC1CCC(CNC(=O)CC(C)=O)CC1` (stereo not given), the figure is -13.9% (inactive).
The same measure, in the same setting: as for `Cc1[nH]c(=S)[nH]c1C`, the figure is 12.2% (inactive).
Take `C[N+](C)=c1nc(N2CCOCC2)ss1`: the growth inhibition was 6.8% (inactive).
On the same count and under the same terms, next, `O=C(O)C1C2OC3C(OC(=O)C31)C2Br` (stereo not given): -8.9% (inactive) and 2.25% (inactive).
Still for that read-out and setting: as for `O=C1NC(Cc2ccccc2)C(=O)NC1Cc1ccccc1` (stereo not given), the figure is 7.7% (inactive); as for `CCCCC(NC(=O)C(C)NC(=O)OCc1ccccc1)C(=O)O` (stereo not given), 3.4% (inactive).
Regarding `CC1(C)N=C(Oc2cc(Cl)cc(Cl)c2)NC(=S)N1`, the growth inhibition was 24% (inactive).
Same read-out and setting: next, `c1ccc2c(c1)ccc1c[n+]3ccccc3cc12`: 22.2% (inactive); `O=C(F)c1cccc2ccccc12`: -1% (inactive); `Cc1c2ccccc2nc(CS(C)(=O)=O)[n+]1[O-]`: -4.75% (inactive).
On the same count and under the same terms, as for `COc1ccc(C=C(C(=O)O)C(=O)O)cc1`, the figure is -8.15% (inactive); as for `ClCc1ccccc1C(c1ccccc1)c1ccccc1`, 7.1% (inactive).
With `CCOC(=O)c1c(C)[nH]c(C(=O)CCN(C)C)c1C`, the growth inhibition was 17.4% (inactive).
The same measure, in the same setting: next, `COc1ccc2c(c1)[nH]c1c3ccc(OC)cc3oc(=O)c21`: -35.5% (inactive).
Same read-out and setting: as for `COc1c2c(c(OC)c3ccccc13)C(=O)C1=C(CC=CC1)C2=O`, the figure is -8.6% (inactive).
With `CC(C)(O)C1CC(=O)C(C)(C2C(O)CC3(C)C4CC=C5C(CCC(O)C5(C)C)C4(C)C(=O)CC23C)O1` (stereo not given), the growth inhibition was 45% (inactive).
`CC(C)C1=CCC2C(=C1)CCC1C(C)(N=C=O)CCCC21C` (stereo not given): the growth inhibition is -7.7% (inactive).
As to `CC1CCC(c2ccccc2)(c2ccccc2)C1=O` (stereo not given), the growth inhibition was -2.5% (inactive).
As for `Clc1ccc(N=Nc2nc3ccccc3nc2N=Nc2ccc(Cl)cc2Cl)c(Cl)c1`, the growth inhibition was -13.2% (inactive).
The same measure, in the same setting: as for `CC(=O)c1c(Cl)nnc(-c2ccccc2)c1-c1ccccc1`, the figure is -9.2% (inactive); as for `C/C=C/C#C/C=C1/C=CC(=O)O1`, -7.2% (inactive).
In the case of `O=C1c2ccccc2C(=O)c2c3c(cc(NCCNCCO)c21)N(CCO)CCN3`, the growth inhibition was 33.8% (inactive).
Regarding `Nc1c(F)cc(I)cc1F`, the growth inhibition is -2.2% (inactive).
On to `Cc1cccc(NC(=O)Nc2ccccc2F)n1`, for which the growth inhibition was -8.95% (inactive).
Take `O=C(CC(=O)C(F)(F)F)c1ccccc1.O=C(CC(=O)C(F)(F)F)c1ccccc1.[Mn]`: the growth inhibition is 19.2% (inactive).
As for `CN(C)C(CCC(=O)NC(C)(C)C)CC(=O)NC(C)(C)C` (stereo not given), the growth inhibition was 11.7% (inactive).
With `CCCC1([N+]2(C)CCCC2)CS(=O)C1CC` (stereo not given), the growth inhibition was -3% (inactive).
As to `c1ccc2nc3c(cc2c1)NCC3`, the growth inhibition was -14.4% (inactive).
The same measure, in the same setting: as for `CCCCOC(=O)c1cccc(C)c1`, the figure is -4.35% (inactive).
With `COc1cc(/C=C/C(=O)c2c(=O)o[nH][n+]2-c2ccccc2)ccc1[O-]`, the growth inhibition was 16.1% (inactive).
Turning to `O=Nc1c(O)c2ccccc2[nH]c1=O`, the growth inhibition was 34.6% (inactive).
On to `O=C(O)CCCl`, for which the growth inhibition is 25.1% (inactive) and -18.3% (inactive).
As to `C=CCNC(=S)NNc1nc(C)cc(=O)[nH]1`, the growth inhibition is 11.7% (inactive).
On the same count and under the same terms, as for `O=S1(=O)OCCOS(=O)(=O)C1Cc1nc2ccccc2[nH]1`, the figure is 1.25% (inactive).
